Experimental data from PubChem BioAssay AID2314 (National Center for Advancing Translational Sciences (NCATS), 2010).
“And” between values parts separate entries of the source, which are not always exact repeats. Equal entries are not always repeated. About 37,000 (12%) of roughly 300,000 compounds were called active. Only a selection was taken, and actives are over-represented in it overall. Unmarked numbers belong to inactive results. No stated cut-off is given here; in the data, active means max response mostly above about 13% (no sharp cut-off); inactive means mostly below about 14%.

assay: Cycloheximide Counterscreen for Small Molecule Inhibitors of Shiga Toxin; details: cell reporter, cycloheximide protein synthesis inhibition counterscreen; hits give high values; further: read at 38.3 µM for the half of the compounds with a filed dose; 0% is about no effect

First: C=CCn1c(SCC(=O)NCC2CCCO2)nc2sc(C)c(C)c2c1=O (stereo not drawn)
Second: O=C(COC(=O)c1ccc(S(=O)(=O)Nc2ccccc2)cc1)NCC1CCCO1 (stereo not drawn)
The max response of the first is lower: -2.05% for the first, -1.31% for the second.

Compared with COc1ccc(CCCc2nnc(SCc3nc4ccccc4c(=O)[nH]3)n2C)cc1, COc1ccccc1C(=O)Nc1ccc(OCc2nnc3c4ccccc4c(C)nn23)cc1 is higher in max response: 1.63% for the first, 1.98% for the second.

Going from CCN(CC(=O)NCc1cccs1)C(=O)c1cccc(S(=O)(=O)Nc2ccccc2OC)c1 to COc1ccc(CC(=O)Nc2ccccc2NC(=O)c2ccco2)cc1OC, the max response rises from -1.21% to 6.8%.

Compared with Cc1ccc(-c2nc3ccccc3[nH]2)cc1N, OC(c1nc2ccccc2[nH]1)C(O)C(O)C(O)c1nc2ccccc2[nH]1 (stereo not drawn) is lower in max response: 34.2% for the first, -2.45% for the second.

Compared with CN(C(=O)C1CCN(c2ncnc3c2nc2n3CCCCC2)CC1)C1CCCCC1, CN(Cc1ccccc1)C(=O)C1CCCN(c2ncnc3c2nc2n3CCCCC2)C1 (stereo not drawn) is lower in max response: -1.8% for the first, -3.17% for the second.

Compared with CCOCc1nnc(NC(=O)CCS(=O)(=O)Cc2ccccc2)s1, COc1ccccc1C(C)NC(=O)Cc1ccsc1 (stereo not drawn) is higher in max response: -1.02% for the first, 5.18% for the second.

First: COc1ccc(OCC(=O)NNC(=O)c2ccc(-c3ccccc3)cc2)cc1
Second: CSCCC(NC(=O)COc1ccccc1)C(=O)Nc1ccc(C)cc1 (stereo not drawn)
The max response of the first is lower: -2.64% for the first, 4.05% for the second.

Going from CC(C)(C)NC(=O)COc1ccc(CNc2ccc3[nH]c(=O)[nH]c3c2)cc1 to Cc1ccc(O)c(NC(=S)NC(=O)COc2ccc(Br)cc2)c1, the max response falls from -1.49% to -1.57%.

Going from Cc1cccc(NC(=O)N2CCCCCC2)c1C to Cc1ccc(C(C)C)cc1OCC(=O)Nc1ccccc1N1CCCC1, the max response falls from 8.83% to -0.789%.

Going from COc1ccc(NS(=O)(=O)c2cc3c(cc2C)N(C(C)=O)CCO3)cc1 to CCN1CCN(C(=O)CN(C)S(=O)(=O)c2ccc(OC)cc2)CC1, the max response rises from -2.57% to 4.5%.

First: COc1ccc(C(=O)O/N=C(\N)Cc2ccc(Cl)cc2Cl)cc1OC
Second: COc1cc(/C=N/NC(=O)CNC(=O)c2ccncc2)ccc1OC(C)=O
The max response of the first is higher: 4.82% for the first, -4.24% for the second.

Going from CCc1nnc(NC(=O)CSCc2cc(=O)n3cc(C)sc3n2)s1 to CCOc1cc(/C=C(\C#N)c2nc(-c3cccs3)c(NC(C)=O)s2)ccc1O, the max response rises from 1.44% to 1.82%.

Compared with COc1ccc(OC)c(C(=O)c2ccc(C(=O)N3CCN(Cc4csc(C)n4)CC3)cc2)c1, COc1ccc(C(=O)N(C)CC(O)c2ccccc2)cc1OC1CCN(C(C)=O)CC1 (stereo not drawn) is higher in max response: -2.77% for the first, 3.8% for the second.

First: COc1cc(/C=N/NC(=O)CCc2n[nH]c(=O)[nH]c2=O)ccc1O
Second: CCNc1nc(NCC)nc(N/N=C/c2ccc(O)c(OC)c2)n1
The max response of the first is lower: -0.284% for the first, 7.49% for the second.

First: CC(C)[C@H](NC(=O)OCc1ccccc1)C(=O)OCc1ccccc1
Second: COCCNC(=O)/C(C#N)=C/c1cccc(OCc2ccccc2)c1
The max response of the first is lower: -4.84% for the first, 4.87% for the second.

First: CC1CCN(c2ccc([N+](=O)[O-])c(SCCO)c2)CC1
Second: CCOC(=O)N1CCN(c2cc(C)c([N+](=O)[O-])cc2F)CC1
The max response of the first is lower: 1.83% for the first, 16.3% for the second.

First: NC(=O)Nc1cccc(C(F)(F)F)c1
Second: O=C(O)CSCC(=O)Nc1cccc(C(F)(F)F)c1
The max response of the first is higher: 0.977% for the first, -6.91% for the second.

First: COc1nnc(-c2ccc(C)c(S(=O)(=O)N(C)C)c2)c2ccccc12
Second: CCn1c(=O)c([N+](=O)[O-])c(NCc2ccc3c(c2)OCO3)c2ccccc21
The max response of the first is higher: 0.699% for the first, -2.03% for the second.

Going from Cc1cc(C)c(S(=O)(=O)N2CCOCC2)cc1C to Cc1ccc(S(=O)(=O)N2CCCC(C(=O)N3CCN(C)CC3)C2)cc1 (stereo not drawn), the max response rises from 1.22% to 6.16%.

First: Cc1nc2ccc(NC(=O)C(F)(F)F)cc2o1
Second: CS(=O)(=O)c1ccc2nnn(OCC(=O)Nc3cccc(C#N)c3)c2c1
The max response of the first is higher: 1.37% for the first, -3.01% for the second.

Going from O=C(CSc1ncccn1)NC(=O)NCc1ccccc1 to CCCCc1ccc(NC(=O)NCc2cccnc2)cc1, the max response rises from -1.54% to 16%.

First: N#C/C(=C\c1ccc(N2CCOCC2)o1)C(=O)N1CCOCC1
Second: CC(C)(C)C(=O)/C(C#N)=C/c1ccc(O)cc1
The max response of the first is lower: 1.71% for the first, 8.63% for the second.

Going from CC(=O)Nc1ccc(NC(=O)[C@@H](NC(=O)c2cccc(C)c2)C(C)C)cc1 to COc1ccc(N2C(=O)C(CC(=O)Nc3ccccc3)N(Cc3ccc(OC)c(OC)c3)C2=O)cc1 (stereo not drawn), the max response rises from -5.14% to 14.6%.

Compared with Nc1nc(SC23CC4CC(CC(C4)C2)C3)ns1, Cn1c(=O)[nH]c(=O)c2c1nc(CN1CCN(c3ccccc3F)CC1)n2CCc1ccccc1 is higher in max response: -2.92% for the first, 2.36% for the second.

For c1ccc2[nH]c(-c3nc4ccccc4[nH]3)nc2c1, the max response was 33.9% (active).
With COC(=O)c1ccc(OCC(=O)NC(C)(C)C)cc1 the max response was 31.4% (active).
With COc1ccc(C/C(N)=N/OC(=O)c2ccco2)cc1OC the max response was 22.4% (active).
For CCN1CCN(C(=O)c2cc3cc4ccc(OC)cc4nc3s2)CC1, the max response was 15.1% (active).
For COc1cc(/C=N\Nc2nc(-c3cccs3)c(NC(C)=O)s2)ccc1O, the max response was 17.1% (active).
In the case of COc1cc(/C=N/Nc2nc3ccccc3s2)ccc1O, the max response is reported as 72.3% (active).
In the case of FC(F)(F)c1cccc(N/N=C/c2ccccc2)c1, the max response is reported as 41.1% (active).
For Cc1ccc(O)c(NC(=O)COc2cc(C)ccc2C)c1, the max response was 28.6% (active).
With Cc1nc2cc(NC(=O)NCc3ccccc3)ccc2o1 the max response was 21.4% (active).
With Cc1ccc(NC(=O)Nc2ccc3oc(C)nc3c2)cc1 the max response was 53.3% (active).
For CC(C)NC(=O)/C(C#N)=C\c1ccc(N(C)C)c(Br)c1, the max response was 27.9% (active).
With Cc1ccc(NC(=O)C(C)c2cccc(C(=O)c3ccccc3)c2)cc1 (stereo not drawn) the max response was 26.6% (active).
In the case of CCCCCCSc1nsc(N)n1, the max response is reported as 23.1% (active).
With CCCSc1nsc(N)n1 the max response was 22.8% (active).
In the case of CCCCCCNS(=O)(=O)c1ccccc1Br, the max response is reported as -2.52% and 6.23%.
